Unmarked numbers belong to inactive results. The call rests on the fitted dose curve; in most records, active means well fitted cell-killing curve with a large enough effect in the repeat runs; inconclusive means weak or mixed curves, or effect the other way; inactive means flat fitted curve, though single readings scatter.
Assay: qHTS assay to identify small molecule HDAC inhibitors - cell viability counter screen (AID 1259365); further: nearly all actives have a fitted effect of over 50% in size
Settings: HCT-116 viability, CellTiter-Glo ATP luminescence, 2 h; series mostly up to 92.4 µM; activity change, negative = cytotoxicity: at the top concentration
From the text: U.S. Tox21 Program National Center for Advancing Translational Sciences [NCATS] NIH Chemical Genomics Center [NCGC] U.S. Environmental Protection Agency [EPA] National Institutes of Environmental Health Sciences [NIEHS] National Toxicology Program [NTP] U.S. Food and Drug Administration [FDA] Tox21 Assay Overview: Histone deacetylases (HDACs) are a group of epigenetic enzymes that regulate gene expression by histone deacetylation. HDACs are capable of introducing epigenetic modifications and such aberrations contribute to the onset and progression of several human diseases, thus making HDACs a popular therapeutic target. For identifying endogenous class I/II HDAC inhibitors a homogenous, luminogenic HDAC I/II cell based assay was used to measure the relative activity of class I and II HDACs from cells. Wild type HCT-116 cells were used to screen Tox21 compound libraries for identifying class I/II HDAC inhibitors.
Tox21 Assay Protocol Summary: HCT-116 cells were dispensed at 1,500 per well in 5uL of culture medium into white solid bottom 1536-well plates (Greiner Bio-One, Monroe, NC) using a Multidrop Combi (Thermo Scientific, Waltham, MA) dispenser. The assay plates were incubated at 37 C and 5% CO2 for an overnight, and then 23nL of compounds dissolved in DMSO and positive control were transferred using a Pintool station (Wako, San Diego, CA). The assay plates were incubated at 37C and 5% CO2 for 2hr. After compound treatment, 4uL of CellTiter-Glo reagent (Promega Corporation, Madison, WI) was added to each well of the assay plates using Flying Reagent Dispenser (FRD, Aurora Discovery, San Diego, CA) and incubated the assay plates at room temperature for 30min. The luminescence signal was quantified using a ViewLux plate reader (Perkin Elmer, Shelton, CT).
On the % scale 0 is the no-effect control and ±100 the full control effect.

Structure (SMILES)	activity change, negative = cytotoxicity
CCCc1nc(C)c2c(=O)[nH]c(-c3cc(S(=O)(=O)N4CCN(CC)CC4)ccc3OCC)nn12	2.64% [at 42.5 µM]
O=C(O)c1ccc(O)c(O)c1	-0.303%
O=C(OCCCCCOC(=O)c1ccccc1)c1ccccc1	-0.192%
CC(C)NC(=O)c1ccccc1N	4.22%
OCCOc1cccc(OCCO)c1	1.13%
COc1cccc([C@H](O)C2CCN(CCc3ccc(F)cc3)CC2)c1OC	-5.52%
C[C@@H](O)[C@H]1C(=O)N2C(C(=O)O)=C(S[C@@H]3CN[C@H](CNS(N)(=O)=O)C3)[C@H](C)[C@H]12	-6.56% [at 42.5 µM]
O=C(O)c1cccc(C(=O)O)c1C(=O)O	0.889%
CCC1=C(C)CN(C(=O)NCCc2ccc(S(=O)(=O)NC(=O)NC3CCC(C)CC3)cc2)C1=O (stereo not given)	12.6% [at 42.5 µM]
Cc1cccc(C)c1NC(=O)CN1CCCC1	-1.58% [at 42.5 µM]
CC(COc1ccccc1)NC(C)C(O)c1ccc(O)cc1 (stereo not given)	-1.82% [at 42.5 µM]
CO[C@@H]1[C@@H](O[C@@H]2O[C@H](C)[C@@H](O[C@H]3C[C@@](C)(O)[C@@H](O)[C@H](C)O3)[C@H](N(C)C)[C@H]2O)[C@@H](CC=O)C[C@@H](C)[C@@H](O[C@@H]2CC[C@H](N(C)C)[C@@H](C)O2)/C=C/C=C/C[C@@H](C)OC(=O)C[C@H]1OC(C)=O	0.976% [at 42.5 µM]
Nc1cccc2c(=O)[nH][nH]c(=O)c12	-1.18%
CC(=O)c1ccc(Cl)c(Cl)c1Cl	1.24%
CC1=C(C)C(=O)C(C(CCCCCC(=O)O)c2ccccc2)=C(C)C1=O (stereo not given)	4.83% [at 42.5 µM]
Cc1ccc(S(=O)(=O)NC(=O)NC2CCCC2)cc1	0.139% [at 42.5 µM]
CCCC1CCCC(=O)O1 (stereo not given)	1.51%
O=C1c2ccccc2C(=O)C1c1ccc2ccccc2n1	-9.14% [at 42.5 µM]
CC(Cc1ccccc1)(NC(=O)CN)c1ccccc1 (stereo not given)	2.33% [at 42.5 µM]
CCn1nc(Cc2ccccc2)cc1C1CCN(C[C@H]2C[C@H](N(C)[C@@H](C(=O)O)C(C)C)C[C@@H]2c2cccc(F)c2)CC1	-0.475%

Structure (SMILES)	activity change, negative = cytotoxicity
CCCN(C1CCN(C(=O)C2CCNCC2)CC1)[C@@H]1CCc2ccc(OC)cc2C1	-10.6%
CC(C)(C)c1ccc(CCC=O)cc1	5.67%
CC(C)CC(C)(C)C	3.43%
O=C(Cl)c1ccc(F)c(Cl)c1	-0.531%
O=C(O)c1c2ccccc2cc2ccccc12	0.33%
C1CCN(CN2CCCCC2)CC1	0.595%
CCCCCCCCC(=O)OCC(C)OC(=O)CCCCCCCC (stereo not given)	-0.123%
CCc1c(C)[nH]c2c1C(=O)C(CN1CCOCC1)CC2 (stereo not given)	1.3% [at 42.5 µM]
NC(=O)c1ccccc1C(N)=O	0.386%
Cc1cc(SC2=C(O)C[C@@](CCc3ccc(N)cc3)(C(C)C)OC2=O)c(C(C)(C)C)cc1CO	1.09%
O=C1CCCN1CCO	-10.9%
O=S(=O)(O)c1cc(Cl)c(Cl)cc1Cl	3.72%
CC(C)C/C=C(\C=O)c1ccccc1	-3.16%
CCOc1ccccc1O	-3.19%
CCCCCCCCOCCCN	-7.56%
S=c1[nH][nH]c(=S)s1	-4.03%
COc1ccc(/C=C/c2cc(OC)cc(=O)o2)cc1	-1.62% [at 42.5 µM]
CCCCOC(=O)C(C)Oc1ccc(Oc2ccc(C(F)(F)F)cn2)cc1 (stereo not given)	-0.936%
COc1ccc(/C(C)=C/C(=O)O)c(OC)c1	1.13% [at 42.5 µM]
CC(=O)Nc1ccn(C2COC(COC(=O)c3ccccc3)O2)c(=O)n1 (stereo not given)	-0.633% [at 42.5 µM]
